Source: PubChem
The list is not random: actives were taken first. Their share in the collection is about 8.9%.
KB-V1 cytotox – kills drug-selected multidrug resistant KB-V1 cells. KB-V1 MDR cells viability, CellTiter-Glo, 72 h. Potency, µM (titrated, usually from 46.1 µM), usual class: cytotoxic. 3.4% of 400,000 active. AID 1347076; further: potency means the concentration at half of the fitted maximal effect; on the % scale 0 is the no-effect control and ±100 the full control effect; nearly all actives have a fitted effect of over 60% in size
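Cytotoxicity via CellTiter-Glo luminescence after 72 h compound exposure at 37 degrees C. Cells: drug-selected KB-V1 line, DMEM phenol-red free plus 10% FBS. Compounds tested at multiple concentrations; normalized data fitted to concentration-effect curves.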
KB-3-1 cytotox – kills parental KB-3-1 adenocarcinoma cells; KB-3-1 viability, CellTiter-Glo ATP luminescence, 72 h; Potency, µM (series often up to 46.1 µM), hits mostly cytotoxic; 1.4% of 400,000 active; AID 1347075; further: potency means the concentration at half of the fitted maximal effect; on the % scale 0 is the no-effect control and ±100 the full control effect; nearly all actives have a fitted effect of over 60% in size
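Here the drug-naive KB-3-1 line serves as comparator for MDR sub-line selectivity; cells received compound titrations, 72 h at 37 °C, then CellTiter-Glo readout.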
DRD3 agonist – activates the human D3 dopamine receptor | 0.58% of 410,000 active | D3R DiscoveRx beta-arrestin cells, luminescence, 90 min | P35462 | max activation, %; in the data active means max activation above about 30%; further: 0% is about no effect
Target sequence (P35462 whole entry, looked up): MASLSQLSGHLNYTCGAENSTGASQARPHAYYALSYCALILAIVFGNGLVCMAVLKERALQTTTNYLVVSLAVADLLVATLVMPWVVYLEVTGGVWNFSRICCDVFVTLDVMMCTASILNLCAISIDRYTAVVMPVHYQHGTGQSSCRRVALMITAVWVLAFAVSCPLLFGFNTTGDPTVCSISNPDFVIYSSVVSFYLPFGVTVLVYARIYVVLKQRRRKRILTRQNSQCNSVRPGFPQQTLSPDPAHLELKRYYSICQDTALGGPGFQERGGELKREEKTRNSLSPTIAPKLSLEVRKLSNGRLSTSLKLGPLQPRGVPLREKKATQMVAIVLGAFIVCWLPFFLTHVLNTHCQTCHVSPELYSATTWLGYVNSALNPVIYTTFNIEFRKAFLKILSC
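Agonist-mode cell screen: cells plated at 1500/well and incubated overnight at 37 °C, then exposed to library compounds for 90 min at 37 °C. Detection reagent was added for 30–60 min at room temperature, and luminescence was read.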
SW480 rerep – DNA re-replication induction in SW480 cells; 1.8% of 340,000 active; SW480 DNA re-replication, Hoechst DNA content imaging, 48 h; Potency, µM (highest dose often 46.1 µM), for inactives: at the top dose re-replication activation, most hits filed as activators; further: potency means the concentration at half of the fitted maximal effect; % of control where 0% means no effect; nearly all actives have a fitted effect of over 55% in size
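Image-based DNA-content assay: after two days of treatment, nuclei were labelled with the DNA dye Hoechst and imaged, and hits were compounds raising the count of nuclei showing high fluorescence intensity.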
MCF10A rerep – DNA re-replication induction in MCF 10a cells. MCF 10A DNA re-replication, Hoechst nuclear intensity, 48 h. Potency, µM (titrated, usually from 46.1 µM), for inactives: top-dose activity, positive = re-replication, hits mostly activators. 2.9% of 350,000 active. AID 624296; further: potency means the concentration at half of the fitted maximal effect; % of control where 0% means no effect; nearly all actives have a fitted effect of over 50% in size
D3 antag – D3 dopamine receptor (human) antagonism | D3R cells, DiscoveRx beta-arrestin luminescence, antagonist mode; hits give low values | max response, negative = inhibition, % | 2.5% of 360,000 active | AID 652054; in the data active means max response below about -50%; inconclusive means no clear call, values can overlap the other calls; further: on the % scale 0 is the no-effect control and ±100 the full control effect
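Cells expressing the human receptor were seeded at 1500 cells/well, incubated overnight at 37 degrees C in 5% CO2, then exposed to library compounds with dopamine controls for 90 minutes at 37 degrees C before luminescent detection.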
An asterisk follows results filed as active; i = inactive; ? = inconclusive; / = no result shown. Unless noted, the call rests on the fitted dose curve; in most records, active means well fitted curve in the direction sought with a large enough effect; inconclusive means small, poorly fitted or top-dose-only effect, or another doubt; inactive means no such curve, though single readings can be large; an effect the other way counts as inactive or inconclusive.

SMILES | KB-V1 cytotox | KB-3-1 cytotox | DRD3 agonist | SW480 rerep | MCF10A rerep | D3 antag
Cc1ccccc1-c1nc(NC(=O)CSc2ncnc3sc4c(c23)CCCC4)ns1 | / | / | -13 | / | / | /
O=C(CC[C@H]1O[C@@H](n2ccc(=O)[nH]c2=O)[C@H](O)[C@@H]1O)N[C@H](Cc1ccccc1)C(=O)NCc1cccs1 | i | i | 9 | / | / | 0
Clc1ccccc1Cn1c(/C=C/c2ccco2)nc2ccccc21 | 13µM* | ? | -3 | / | 18µM* | -27
O=c1[nH]c(=O)n(C(c2ccccc2)c2ccccc2)cc1Br | i | i | 1 | -2% | -3% | -3
O=C(c1ccc(Cl)cc1)C1CCCN(Cc2cnn(-c3ccccc3)c2)C1 (stereo unspecified) | ? | i | -13 | -6% | ? | -71*
Cc1ccnc(NC(=S)Nc2cccc([S+](=O)([O-])Nc3ccccc3F)c2)c1 | i | i | / | / | / | /
COc1ccc(NC(=O)c2cc(S(=O)(=O)NCCC3=CCCCC3)ccc2F)cc1 | ? | ? | 2 | / | / | /
O=C1NC2c3c(I)sc(I)c3C(=O)C2O1 (stereo unspecified) | i | ? | 3 | 16µM* | 13µM* | 0
COC(=O)/C=C/c1ccccc1S(=O)(=O)N(Cc1ccccc1)Cc1ccco1 | 7.3µM* | 3.3µM* | -34 | 4.1µM* | 2.1µM* | -14
CCN(CC)S(=O)(=O)c1cccc(C(=O)OCC(=O)c2ccc3c(c2)OCCO3)c1 | 13µM* | i | -2 | -17% | 3% | 2
Cc1ccccc1NC(=O)Cn1nc(-c2ccc(F)cc2)c2cnc3ccccc3c21 | i | i | 1 | / | / | /
O=C(NC1CC1)C1=C[C@H](c2c[nH]c3ccccc23)C[C@H](OCCCCO)O1 | i | i | -15 | 0% | 0% | -1
CCOC(=O)/C=C(\C)Sc1cc(=O)oc2ccccc12 | ? | ? | 0 | ? | ? | -25
Cc1cc(C)c(NC(=O)CSc2ccnc(=O)[nH]2)c(C)c1 | i | i | -13 | / | / | /
Cc1cccn2c(=O)c3cc(C(=O)NCCCn4ccnc4)n(C)c3nc12 | i | i | 2 | ? | ? | 13
O=[N+]([O-])/C=C/c1cn(Cc2ccc(Cl)cc2)c2ccccc12 | ? | i | -4 | ? | 5.8µM* | -53*
Cc1cccc(N2C(=O)C(Oc3ccc(Cl)cc3Cl)C2C=O)c1C (stereo unspecified) | ? | ? | 2 | ? | 18µM* | -25
COc1ccc(S(=O)(=O)c2c(Nc3c(C)cccc3C)sc(C(=O)c3ccc(F)cc3)c2N)cc1 | ? | 5.8µM* | -19 | / | / | /
O=C(c1cccc(C(F)(F)F)c1)N1CCC(O)(CS(=O)(=O)Cc2ccccc2Cl)CC1 | 16µM* | i | 1 | -3% | 5% | -12
CC(=O)Oc1ccc2c(c1)CC[C@@H]1[C@@H]2CC[C@]2(C)[C@@H](O)CC[C@@H]12 | / | / | 4 | / | / | /
Cc1cc(C)c(NC(=O)Cn2c(=O)n(CCCCC(=O)NCc3ccccc3Cl)c(=O)c3ccccc32)c(C)c1 | ? | i | -9 | / | / | /
CN(C)c1ccc(/C=C/c2ccc3c4ccccc4ccc3[n+]2-c2ccccc2)cc1 | 9.2µM* | 0.29µM* | 5 | 1% | ? | 4
COc1ccc(C2=CC(c3ccc(F)cc3)n3nnnc3N2)cc1 (stereo unspecified) | i | i | -3 | 15µM* | 23µM* | -22
CCCCn1cc(S(=O)(=O)c2ccccc2)c(=O)c2cc(F)c(N3CCC(C)CC3)cc21 | i | i | 7 | / | / | /
CC(C)c1ccc(NC(=O)C2CCCN(S(=O)(=O)c3ccc4[nH]c(=O)oc4c3)C2)cc1 (stereo unspecified) | i | i | -1 | / | / | /
SMILES | KB-V1 cytotox | KB-3-1 cytotox | DRD3 agonist | SW480 rerep | MCF10A rerep | D3 antag
COc1ccc(C)cc1NC(=O)C(=O)NNC(=O)COc1ccc(Cl)cc1 | i | i | -1 | -7% | 21µM* | -24
Cc1cccn2c(=O)c3cc(C(=O)NCC4CCCO4)c(=N)n(C4CCCC4)c3nc12 (stereo unspecified) | i | i | -3 | 18µM* | ? | 3
OCCN1CCN(C(=S)c2ccc(Cl)cc2)CC1 | i | i | -10 | 1% | 3% | 6
COc1ccc(CCNC2CC(=O)N(CCc3ccc(OC)c(OC)c3)C2=O)cc1OC (stereo unspecified) | 18µM* | i | 5 | -5% | -2% | 5
Cc1ccc2sc(NC(=O)CSc3nc(C)cc(C)c3C#N)nc2c1 | i | i | 2 | 2.8µM* | 5% | -4
CC(OC(=O)c1cccc(N(C)C)c1)C(=O)N1CCc2ccccc2C1 (stereo unspecified) | 8.2µM* | i | 2 | -1% | 12% | 3
CCCNC(=O)C1(C)CCN(C(=O)c2oc3ccccc3c2C)C1 (stereo unspecified) | ? | i | -10 | / | / | 0
COc1ccc(OC)c2c1C(=O)C(Cl)=C(Cl)C2=O | 5.2µM* | 5.8µM* | -23 | ? | 2.6µM* | -126*
CCc1cc(C(=O)Nc2ccc(S(=O)(=O)NC3=NCCCCC3)cc2)sc1C | i | i | 0 | 8% | -2% | -23
CCCN1CCCc2cc(CN(CCCN3CCOCC3)C(=O)Nc3ccc(Cl)c(Cl)c3)ccc21 | ? | i | -21 | / | / | /
COCCNC(=O)c1noc2c1CCc1cc(OC)ccc1-2 | i | i | 11 | -2% | 5% | ?
CNc1c2cccc(C)c2nc2c(C(=O)NCCN(C)C)cccc12 | ? | 0.29µM* | -11 | ? | -11% | 15
CSc1ccc(CCNC(=O)c2sc3ncccc3c2-n2cccc2)cc1 | i | i | 7 | / | / | /
O=C(NNC(=O)c1cc2cc(Br)ccc2oc1=O)c1ccc(O)cc1 | i | i | -1 | -3% | 0% | -62*
CN(C)S(=O)(=O)c1cccc(C(=O)N(Cc2ccc(F)cc2)Cc2ccco2)c1 | i | i | -6 | 2% | 3% | -4
CN(C)c1oc(-c2ccco2)nc1S(=O)(=O)c1ccc(Br)cc1 | 4.6µM* | i | 2 | -2% | 5% | 38
CCOc1ccccc1N1CCN(CC(O)COc2ccc3c(C)cc(=O)oc3c2)CC1 (stereo unspecified) | ? | i | -9 | 1% | 15% | -70*
CCc1ccc2[nH]c3nc(C)cc(C)c3c(=O)c2c1 | 6.5µM* | i | 2 | 8% | ? | 17
